Data on 23 molecules can be found in PubChem BioAssay (NCATS).

Experiment [1] can be described thus: AP1 Signaling Pathway (AID 357). Further: on the % scale 0 is the no-effect control and ±100 the full control effect. The note with it: ME-180 AP-1-bla reporter, EGF-induced, beta-lactamase ratio, 5 h; at 17.2 µM (top of the series) unless noted. In short, it runs like this:
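ME-180 cells with beta-lactamase reporter under AP-1 response element, stimulated with EC50 EGF; compounds tested in titration series, 5 h at 37 °C. CCF4 substrate added 2.5 h at room temperature; 460/530 nm emission ratio gave %activity and AC50.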

Experiment [2] can be described thus: NFAT Signaling Pathway (AID 444).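 Further: carbachol stimulus at about its EC50 of 1 µM final; on the % scale 0 is the no-effect control and ±100 the full control effect.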 The note with it: Jurkat NFAT-bla M1, carbachol, beta-lactamase ratio, 5 h; at 17.2 µM (top of the series) unless noted. In short, it runs like this:
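Jurkat cells with NFAT-driven β-lactamase reporter and co-expressed M1 receptor, stimulated with carbachol (final 1 uM, ~EC50), compound titration, 5 h at 37 °C. CCF4 loaded 1 h at RT; 460/530 nm ratio gave %activity and AC50.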

The nature of experiment [3]: Stat Signaling Pathway (AID 446).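 Further: ME-180 cervical cancer cells given 40 pM IL-6 alongside compound; SIE-controlled beta-lactamase reporter measured as 460/530 nm FRET emission ratio; on the % scale 0 is the no-effect control and ±100 the full control effect.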 The settings on record: ME-180 SIE beta-lactamase reporter, IL-6 stimulated, 5 h; at 17.2 µM (top of the series) unless noted. In short, it runs like this:
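FRET read-out (405 nm excitation, 460/530 nm emission) of a beta-lactamase reporter under a STAT-inducible element in ME-180 cervical carcinoma cells. Cells with compound receive 40 pM IL-6 for 5 h. Values are normalised to AC90 stimulation and AC90 JAK-inhibitor controls.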

The target in experiment [4] is Glucocorticoid receptor (Homo sapiens) (UniProt P04150). Briefly: GR-GFP Redistribution (AID 450;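 active means compounds whose dose series gives a full or clear partial fitted curve of increased nuclear translocation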; further: potency means the concentration at half of the fitted maximal effect).
Experiment [5] can be described thus: qHTS Assay for Identification of Small Molecule Agonists for Hypoxia Response Element Signaling Pathway (AID 914; active means well fitted activation curve with a large enough effect in the signal ratio, with a control signal flat, not every such curve was filed as active; the % refers to the signal ratio; further: % of control where 0% means no effect). The settings on record: ME-180 (cervical carcinoma) HRE-bla reporter, beta-lactamase ratio, CoCl2, 17 h; activation: hits give high values. In short, it runs like this:
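Read-out: CCF4 FRET ratio of 460nm to 530nm emission (excitation 405nm) after 2.5 hours at room temperature, taken from HRE-bla ME-180 cells that had been exposed to compound and EC50 CoCl2 for 17 hours.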
(In general: qHTS replaces the single test concentration by a dilution series.)

Each structure is given as a SMILES string. Values without a mark were called inactive. Results filed as inconclusive are left out. Calls of active or inactive are those of the source. Unless noted, the call rests on the fitted dose curve; in most records, active means well fitted curve in either direction with a large enough effect (not every such curve was filed as active); inconclusive means small, poorly fitted or top-dose-only effect, or another doubt; inactive means flat fitted curve, though single readings scatter.

Glucocorticoid receptor (Homo sapiens), sequence (P04150 whole entry, looked up): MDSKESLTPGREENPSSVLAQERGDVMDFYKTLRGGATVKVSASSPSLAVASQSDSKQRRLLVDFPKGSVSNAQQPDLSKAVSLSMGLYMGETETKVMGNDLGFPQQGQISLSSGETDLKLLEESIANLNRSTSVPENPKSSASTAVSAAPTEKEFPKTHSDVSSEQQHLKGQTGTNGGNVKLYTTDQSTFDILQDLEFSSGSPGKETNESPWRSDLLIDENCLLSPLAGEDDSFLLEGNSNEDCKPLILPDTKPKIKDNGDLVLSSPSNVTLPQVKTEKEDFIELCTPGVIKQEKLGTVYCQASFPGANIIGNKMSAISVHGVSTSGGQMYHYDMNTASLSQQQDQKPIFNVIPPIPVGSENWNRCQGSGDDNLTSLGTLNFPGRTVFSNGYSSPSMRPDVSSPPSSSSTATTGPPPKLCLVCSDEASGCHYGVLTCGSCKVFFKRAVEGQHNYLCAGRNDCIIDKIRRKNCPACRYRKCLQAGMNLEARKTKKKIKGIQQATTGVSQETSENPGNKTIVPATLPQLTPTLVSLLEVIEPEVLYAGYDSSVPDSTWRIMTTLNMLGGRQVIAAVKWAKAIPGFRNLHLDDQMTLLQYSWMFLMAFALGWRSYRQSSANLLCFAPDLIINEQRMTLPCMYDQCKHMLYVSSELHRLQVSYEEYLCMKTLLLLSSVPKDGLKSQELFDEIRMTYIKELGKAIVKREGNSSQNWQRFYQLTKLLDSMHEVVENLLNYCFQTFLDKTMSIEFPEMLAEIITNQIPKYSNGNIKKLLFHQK

Turning to `Cc1cc(OCC(=O)Nn2cnnc2)ccc1Br`, the activity change, negative = inhibition in experiment [1] was 11.6%; in experiment [2], -7.1%. Also, the activity, negative = inhibition in experiment [3] is 4.67%. Besides, the Potency in experiment [4] is > 20.6 µM. For the same molecule, the activation in experiment [5] is 8.36%.
On to `COc1ccccc1NC(=O)Nc1nnc(C(C)C)s1`, for which the activity change, negative = inhibition in experiment [1] was -4.89%; in experiment [2], 20.9%. The activity, negative = inhibition in experiment [3] is -3.37%. Further, in experiment [4], the Potency is > 20.6 µM. Besides, the activation in experiment [5] was 10.4%.
The corresponding values for `O=C1c2ccccc2C(=O)N1CC1c2ccccc2CCN1C(=O)N1CCOCC1` (stereo not given) are -3.7%, -0.0702%, 1.92%, > 20.6 µM and 4.7%.
The corresponding values for `CSc1ccccc1NC(=O)c1c(Br)cnn1C` are -8.39%, -10.8%, 1.88%, > 20.6 µM and 27.6%.
On the same counts, the results for `CCOC(=O)C1(C(=O)OCC)C(c2ccccc2)CC(O)N1C(C)=O` (stereo not given) are 5.72%, 2.25%, -1.29%, > 20.6 µM and 15.4%.
In the case of `COCc1cc(C)nc(N)c1C#N`, the activity change, negative = inhibition was 5.99% in experiment [1] and -10.9% in experiment [2]. For the same molecule, in experiment [3], the activity, negative = inhibition is -0.857%. In experiment [4], the Potency was > 20.6 µM. In experiment [5], the activation is 1.6%.
On the same counts, the results for `CC(=O)N1CC=C2C(C#N)=C(N)C(C#N)(C#N)[C@H](c3ccoc3)[C@H]2C1` are 8.44%, -12.2%, 10.5%, > 20.6 µM and -26.3%.
Regarding `Cn1c(=O)c2c(nc(Oc3ccc4c(c3)OCO4)n2Cc2ccc(F)cc2)n(C)c1=O`, the activity change, negative = inhibition in experiment [1] was 28.8%; in experiment [2], 2.74%. For the same molecule, the activity, negative = inhibition in experiment [3] is 6.83%. Further, the Potency in experiment [4] is > 20.6 µM. In addition, the activation in experiment [5] was -23.2%.
Regarding `Cc1cc(C)nc(NC2=NCC(=O)N2c2ccc(Cl)cc2)n1`, the results for the activity change, negative = inhibition in experiment [1] and in experiment [2] were 0.0978% and -13.8%, respectively. Further, the activity, negative = inhibition in experiment [3] is 5.94%. In addition, the Potency in experiment [4] was > 20.6 µM. Besides, in experiment [5], the activation is 16.5%.
Take `CC(=O)N1CCN(c2nc(CC(C)C)c3c(c2C#N)CCC3)CC1`: the activity change, negative = inhibition in experiment [1] was -24.1%; in experiment [2] it was -8.91%. The activity, negative = inhibition in experiment [3] was -3.38%. The Potency in experiment [4] is > 20.6 µM. Moreover, the activation in experiment [5] is 24.5%.
On to `CCN(CC)CCNc1nc2c(c(=O)[nH]c(=O)n2C)n1CCOc1ccccc1`, for which the activity change, negative = inhibition in experiment [1] is -3.03%; in experiment [2], -7.16%. Also, in experiment [3], the activity, negative = inhibition is 8.2%. For the same molecule, the Potency in experiment [4] was > 20.6 µM. In experiment [5], the activation is 0.547%.
In the case of `O=C(c1ccc(=O)oc1)N1CCN(C(c2ccccc2)c2ccccc2)CC1`, the results for the activity change, negative = inhibition in experiment [1] and in experiment [2] were 26.4% and -101% (active), respectively. Moreover, the activity, negative = inhibition in experiment [3] is -15.5%. The Potency in experiment [4] is > 20.6 µM. Further, the activation in experiment [5] was 9.9%.
`Cc1cc(CC(=O)O)c(C)cc1CC(=O)O`: the activity change, negative = inhibition in experiment [1] is 11.9%; in experiment [2] it was 2.75%. Also, the activity, negative = inhibition in experiment [3] was 2.12%. Moreover, the Potency in experiment [4] was > 20.6 µM. Besides, in experiment [5], the activation was 5.91%.
On the same counts, the results for `CN1c2ccccc2-c2nc3ccccc3n2C1c1ccco1` (stereo not given) are 5.2%, -6.44%, -0.11%, > 20.6 µM and -8.71%.
For the molecule `CCc1nc(NCC2CCCO2)c(C#N)c2c1COC(C)(C)C2` (stereo not given), the activity change, negative = inhibition in experiment [1] is -25.1%; in experiment [2] it was -16.2%. Besides, the activity, negative = inhibition in experiment [3] was -2.2%. Besides, in experiment [4], the Potency was > 20.6 µM. In addition, in experiment [5], the activation was -11.3%.
Regarding `Cc1cc(C)c(S(=O)(=O)O)c(C)n1`, the activity change, negative = inhibition in experiment [1] was 6.1%; in experiment [2] it was -2.21%. Further, in experiment [3], the activity, negative = inhibition was 6.56%. Besides, the Potency in experiment [4] was > 20.6 µM. Moreover, the activation in experiment [5] is 11.7%.
In the case of `CNc1ccccc1-c1nc2ccccc2n(C)c1=O`, the values for the activity change, negative = inhibition in experiment [1] and in experiment [2] were 11.2% and -2.49%, respectively. For the same molecule, the activity, negative = inhibition in experiment [3] is 12%. Besides, the Potency in experiment [4] was > 20.6 µM. For the same molecule, the activation in experiment [5] is -4.3%.
For `Cc1cc(C(F)(F)F)c(C#N)c(SCC(=O)NC2CC2)n1`, the activity change, negative = inhibition in experiment [1] was 19.7%; in experiment [2] it was -9.19%. Also, in experiment [3], the activity, negative = inhibition was 1.05%. The Potency in experiment [4] is > 20.6 µM. Moreover, the activation in experiment [5] is 16.3%.
Regarding `O=C(NC1(C(F)(F)F)C(=O)Nc2c1c(=O)[nH]c(=O)n2Cc1ccco1)C1CCCCC1` (stereo not given), the values for the activity change, negative = inhibition in experiment [1] and in experiment [2] were -8.35% and -10.2%, respectively. In experiment [3], the activity, negative = inhibition was -2.02%. The Potency in experiment [4] was > 20.6 µM. For the same molecule, in experiment [5], the activation was -5.1%.
As for `O=C(C1CCCCC1)N1CCCn2c1nc1ccccc12`, the values for the activity change, negative = inhibition in experiment [1] and in experiment [2] were 8.92% and -19.9%, respectively. The activity, negative = inhibition in experiment [3] is 4.38%. Besides, the Potency in experiment [4] was > 20.6 µM. In experiment [5], the activation is 6.44%.
For the molecule `Cc1ccc(OCc2nnc(NC(=O)c3ccco3)s2)c(C)c1`, the figures for the activity change, negative = inhibition in experiment [1] and in experiment [2] were -4.34% and 11.7%, respectively. Also, the activity, negative = inhibition in experiment [3] is -14.8%. Besides, the Potency in experiment [4] is > 20.6 µM. In experiment [5], the activation is -11.9%.
Regarding `O=C(CNC1C(=O)Nc2ccccc21)Sc1ccccc1` (stereo not given), the activity change, negative = inhibition was -0.11% in experiment [1] and -10.4% in experiment [2]. The activity, negative = inhibition in experiment [3] was 9.1%. The Potency in experiment [4] was > 20.6 µM. The activation in experiment [5] was 4%.
On the same counts, the results for `CSc1nc(C)c2c(c1C#N)CCCC2` are -16.1%, -18.1%, 16.1%, > 20.6 µM and -4.49%.
